Screening data as filed in PubChem.
FMDV inh: blocks foot and mouth disease virus; FMDV antiviral cell-based qHTS; Potency, µM (series often up to 57.9 µM), without a hit: top-dose activity change, negative = inhibition, most hits filed as inhibitors; hit rate 1.2% among 410,000; calls by dose curve; tested in HEK293T cells; further: read-out not given here; potency means the concentration at half of the fitted maximal effect; on the % scale 0 is the no-effect control and ±100 the full control effect; nearly all actives have a fitted effect of over 45% in size
CHX counter: affects cycloheximide protein synthesis inhibition readout, counter-screen; cell reporter, cycloheximide protein synthesis inhibition counterscreen; max response, %; AID 2314; hit rate 12% among 300,000; in the data active means max response mostly above about 13%, no sharp cut-off; inactive means mostly below about 14%; further: read at 38.3 µM for the half of the compounds with a filed dose; 0% is about no effect
Lassa entry inh: Lassa virus entry inhibition | Lassa virus pseudotype entry inhibition, cell reporter | Potency, µM (titrated, usually from 37.9 µM), for inactives: top-dose activity change, negative = inhibition, most hits filed as inhibitors | hit rate 1.2% among 300,000 | AID 540256; calls by dose curve; tested in HEK293 cells; further: potency means the concentration at half of the fitted maximal effect; on the % scale 0 is the no-effect control and ±100 the full control effect; nearly all actives have a fitted effect of over 50% in size
HCV inhibitor: HCV inhibition; Huh7.5.1 HCVcc-Cre infection, luciferase reporter, 44 h; Potency, µM (series often up to 41.8 µM), for inactives: at the top dose activity change, negative = inhibition, most hits filed as inhibitors; hit rate 3.4% among 340,000; active means well fitted inhibition curve with a large enough effect; inconclusive means small, poorly fitted or top-dose-only effect, or another doubt; inactive means no such curve, though single readings can be large or run the other way; further: potency means the concentration at half of the fitted maximal effect; on the % scale 0 is the no-effect control and ±100 the full control effect
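Compounds are dispensed onto cells plated 4 h earlier at 1,000 per well, with HCVcc-Cre virus (about 0.5 moi) added next. Following 44 h of culture, luminescent signal is measured for 15 sec after 15 min with substrate at room temperature.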
MARV entry inh: Marburg virus entry inhibition | hit rate 1.8% among 300,000 | Marburg virus pseudotyped entry inhibition, cell reporter | Potency, µM (top dose mostly 37.8 µM), without a hit: at the highest dose activity change, negative = inhibition, most hits filed as inhibitors | AID 540276; calls by dose curve; tested in HEK293 cells; further: potency means the concentration at half of the fitted maximal effect; on the % scale 0 is the no-effect control and ±100 the full control effect
Shiga toxin inh: Shiga toxin inhibition; hit rate 9.2% among 290,000; AID 2315; inhibition, % at 38.7 µM; Vero cells, Shiga toxin protein synthesis inhibition reporter; in the data active means inhibition mostly above about 28%, no sharp cut-off; inactive means mostly below about 43%; further: 0% is about no effect
Numbers without * were called inactive; ? = inconclusive; · = not tested or not shown; + = active, no number; [ ] = remark or other dose. A selection: hits, their analogues and other compounds. The true share with any hit is near 13%.

SMILES	FMDV inh	CHX counter	Lassa entry inh	HCV inhibitor	MARV entry inh	Shiga toxin inh
Cc1ccccc1OCC(=O)Nc1ccc2c(c1)C(=O)c1ccccc1C2=O	-6.2%	22.5*	-0.7%	-21.3%	?	38.3*
Cc1ccc(NC(=O)/C=C/c2ccc(S(=O)(=O)N3CCOCC3)cc2)cc1S(=O)(=O)N(C)C	35.5µM*	·	?	?	?	·
COCCN(C(=O)COC(=O)c1cc2c(s1)CCCC2)c1c(N)n(Cc2ccccc2)c(=O)[nH]c1=O	-10.1%	·	-12.5%	?	26.3%	·
CCN(CC)c1ccc(C(=C2C=CC(=[N+](CC)CC)C=C2)c2ccccc2)cc1	3.55µM*	-20.0	0.562µM*	?	?	-25.2
COc1cc(NC(=O)/C=C/c2ccccc2)c(C(=O)O)cc1OC	24.1%	0.4	·	13.2%	·	9.7
O=C(CSCc1ccco1)c1ccc(Cl)s1	·	25.5*	·	·	-4.0%	108.1*
Cn1c(N)c(C(=O)Nc2ccccc2F)sc1=S	27.1%	9.0*	·	5.5%	·	25.3
CCOC(=O)C(NC(=O)CC)(Nc1ccc(S(=O)(=O)Nc2cc(C)on2)cc1)C(F)(F)F (configuration not stated)	-8.1%	-3.0	2.0%	4.2%	-6.0%	2.5
CC1(C)CC(=O)C2=C(C1)N(CCN1CCOCC1)C1=C(C(=O)CC(C)(C)C1)C2c1ccc(Cl)cc1	-3.2%	1.1	·	0.4%	·	-11.6
CCOc1ccc(NC(=O)C[n+]2ccccc2)cc1	-10.0%	-1.0	7.1%	40.0%	?	2.2
Cc1csc(NC(=O)c2ccccc2[N+](=O)[O-])n1	-2.1%	-5.3	-2.8%	-0.2%	8.8%	-17.5
CCOc1cccc(-c2nnc3sc(COc4ccccc4)nn23)c1	19.8%	-0.4	0.5%	-7.7%	24.5%	-29.0
COc1ccc2c(c1)C1=C(CC2)C(c2ccc(C)cc2)NC(=S)N1 (configuration not stated)	-0.6%	-5.3	·	11.2µM*	·	8.0
COc1ccc(S(=O)(=O)NCc2ccccn2)cc1NC(=O)c1ccccc1C	33.8%	·	?	21.6%	?	·
Cc1ccc(O)c(NC(=O)c2onc(C)c2Cl)c1	27.7%	30.3*	·	-4.5%	-0.5%	66.1*
COc1ccc(C2C3=C(COC3=O)Oc3cc4c(cc32)OCO4)cc1OC (configuration not stated)	-19.6%	·	-10.9%	6.1%	-3.5%	·
COc1ccccc1CNC(=O)C1Cc2cc(S(=O)(=O)N3CCCCC3)ccc2N1C(C)=O (configuration not stated)	-0.1%	-3.6	-5.6%[46.1 µM]	?	14.0%[46.1 µM]	22.4
Cc1ccc(OCCCCNC(C)c2ccccc2)c(C)c1 (configuration not stated)	-28.7%	-4.9	?	10µM*	11.2µM*	·
CCOc1ccc(NC(=O)/C(C#N)=C\c2ccc(-c3ccc(Cl)cc3)o2)cc1	28.3%	·	-7.4%[46.1 µM]	·	·	·
O=C(CN1CCN(C2CCCCC2)CC1)Nc1ccc(Br)cc1	-7.4%	9.9	-5.1%	10µM*	-22.2%[46.1 µM]	2.8
CCOCc1nnc(NC(=O)c2ccc(NC(C)=O)cc2)s1	10.9%	-5.8	·	9.4%	·	-3.2
CCOc1ccc(NC(=O)c2cccnc2Cl)c([N+](=O)[O-])c1	4.5%	26.3	1.9%	-15.4%	?	-4.7
COc1ccc2nc(NC(=O)c3ccc4ncsc4c3)sc2c1	18.0%	56.4*	·	?	·	70.0*
Cc1ccc(-c2nnn(CCC(=O)N3CCCCC3C)n2)cc1 (configuration not stated)	·	17.4*	13.3%	8.8%	7.0%	72.5*
CCCc1cc2c(-c3ccccc3)cc(=O)oc2cc1OCc1ccc(C(=O)O)o1	-20.7%	-2.8	3.3%	-5.6%	20.4%[46.1 µM]	24.0
SMILES	FMDV inh	CHX counter	Lassa entry inh	HCV inhibitor	MARV entry inh	Shiga toxin inh
CC(CCc1ccccc1)NC(=O)c1ccc(C(=O)NC(C)CCc2ccccc2)cc1 (configuration not stated)	-29.7%	-2.4	?	?	?	-12.1
COc1ccc(/C=C/C(=O)O)cc1S(=O)(=O)N1CCC(Cc2ccccc2)CC1	-11.1%	9.3	·	16.7%	·	-14.0
O=C(NCc1ccco1)c1cc(-c2ccccc2)nn1CC1CC(c2cccnc2)=NO1 (configuration not stated)	3.6%	·	·	-25.3%	·	·
COc1cccc(OC)c1C(=O)NNC(=O)c1cccnc1	-14.1%	18.2*	?	18.8%	4.3%	-15.3
Cn1nc(-c2ccc(Cl)cc2)nc2c(=O)n(C)c(=O)nc1-2	·	25.3	·	·	0.1%	21.6*
CCOc1ccc(/C=N/NC(=O)C2CC2)c(OCC)c1	-12.2%	4.0	-22.7%[46.1 µM]	4.47µM*	7.5%[46.1 µM]	-5.3
Cc1ccc(S(=O)(=O)N(CC(=O)N/N=C/c2ccco2)c2cc(Cl)cc(Cl)c2)cc1	1.9%	-1.1	?	-15.0%	15.8µM*	-6.2
CCOC(=O)NN=C1C[C@@H](O)[C@@H](O)[C@@H]2[C@H]3C(=O)N(c4ccc(F)cc4F)C(=O)[C@@H]3CC[C@H]12	·	·	?	·	-21.5%[14.2 µM]	·
N#C/C(=C\c1ccc(C(=O)O)cc1)c1ccccn1	1.3%	9.3	?	1.3%	19.0%[46.1 µM]	12.9
CC(C)c1nc(C(=O)N2CCCC(N3CCN(c4cccc(Cl)c4)CC3)C2)cs1 (configuration not stated)	-25.0%	-2.7	?	?	?	-15.3
COCCN(C(=S)Nc1cc(C)cc(C)c1)C(C)c1cccs1 (configuration not stated)	19.4%	-3.0	·	-6.8%	·	-5.5
O=C(COc1ccc(S(=O)(=O)N2CCOCC2)cc1Cl)NC1CCCCC1	-7.8%	-1.0	-20.4%	13.2%	3.4%	-9.3
Cc1oc(-c2ccc(-c3ccccc3)cc2)nc1CN(C)C1CCOC1 (configuration not stated)	0.0%	60.1*	·	?	·	75.0*
COc1ccc(-n2nc(C(=O)N3CCCC(C)C3)c3c4ccccc4n(C)c3c2=O)cc1Cl (configuration not stated)	-19.3%	·	8.1%[46.1 µM]	·	7.7%[46.1 µM]	·
C=CCOc1cccc(C2C(C(=O)c3ccco3)=C(O)C(=O)N2Cc2ccco2)c1 (configuration not stated)	64.3%	0.9	·	17.6%	-0.9%[46.1 µM]	16.5
Oc1ccc(NC(=S)Nc2ccc(F)cc2)cc1	19.8%	9.2	·	5.3%	·	36.3
COC(=O)Nc1ccc(SCC(=O)c2ccccc2)cc1	16.4%	51.0*	14.3%[46.1 µM]	7.4%	6.0%[46.1 µM]	61.9*
COc1cc(NC(=O)CCNS(=O)(=O)c2cc(Br)cnc2N)cc(OC)c1	-2.3%	6.7	-5.7%[46.1 µM]	12.0%	-11.9%[46.1 µM]	-4.6
CCN(CC)C(=O)CSC1=N/C(=C/c2ccco2)C(=O)N1c1ccc(OC)c(Cl)c1	-9.0%	-1.9	?	?	?	-4.6
CC(C)N=C1NN=C(c2ccc(Cl)c(Cl)c2)CS1	-2.9%	38.4*	-1.6%[46.1 µM]	?	?	102.3*
O=C(c1cnn(C(=O)COc2ccccc2F)c1)c1cc(F)ccc1O	-10.0%	-2.4	1.2%[46.1 µM]	-1.3%	2.4%[46.1 µM]	24.9
O=C(COC(=O)CNC(=O)c1ccccc1)Nc1nc(-c2ccccc2)cs1	59.8%	24.6*	?	6.1%	?	39.7
Cc1ncc2c(c1CNC(=O)CN1CCCCC1)CCN(C(=O)c1ccc(F)cc1Cl)C2	4.9%	·	·	·	·	·
Cc1ccc(NC(=O)c2ccc([N+](=O)[O-])o2)cc1S(=O)(=O)N1CCOCC1	-25.0%	32.5	?	10µM*	?	27.6
COc1ccc(C2CCCCCN2C(=O)C2CCN(S(=O)(=O)c3cccc(C(C)=O)c3)CC2)cc1 (configuration not stated)	-28.4%	·	-28.3%	-18.5%	?	·
Cc1ccn2c(Nc3ccc4c(c3)OCO4)c(-c3ccco3)nc2c1	39.9%	·	-8.6%[46.1 µM]	·	?	·
Cc1c(C(=O)Oc2cccc3ccccc23)cnn1-c1ccccc1	-9.4%	45.4*	-0.8%	?	-2.1%	151.2*
Cc1ccc(Cl)cc1-n1c(=O)cc(N2CC(C)OC(C)C2)[nH]c1=O (configuration not stated)	-8.2%	-1.0	16.9%	5.2%	?	-3.2
